Screening results deposited in PubChem BioAssay by National Center for Advancing Translational Sciences (NCATS).
In the library only some 6.5% were active in any assay of this set; here they are far more common.
LASV entry inh: Lassa virus entry inhibition; Lassa virus pseudotype entry inhibition, cell reporter; Potency, µM (titrated, usually from 37.9 µM), for the others: top-dose activity change, negative = inhibition, most hits filed as inhibitors; actives 1.2% (n = 300,000); AID 540256; calls by dose curve; tested in HEK293 cells; note: potency is the fitted concentration of half-maximal effect; nearly all actives have a fitted effect of over 50% in size
Marburg entry inh: Marburg virus entry inhibition; Marburg virus pseudotyped entry inhibition, cell reporter; Potency, µM (highest dose often 37.8 µM), for inactives: top-dose activity change, negative = inhibition, actives largely listed as inhibitors; AID 540276; actives 1.8% (n = 300,000); calls by dose curve; tested in HEK293 cells; note: potency is the fitted concentration of half-maximal effect
FMDV antiviral: antivirals against foot and mouth disease virus; FMDV antiviral cell-based qHTS; Potency, µM (titrated, usually from 57.9 µM), for inactives: at the top dose activity change, negative = inhibition, hits mostly inhibitors; actives 1.2% (n = 410,000); calls by dose curve; tested in HEK293T cells; note: read-out not given here; potency is the fitted concentration of half-maximal effect; nearly all actives have a fitted effect of over 45% in size
VACV Venus inh: vaccinia inhibition (Venus reporter) | Vaccinia virus Venus reporter expression, fluorescence | Potency, µM (series often up to 36.5 µM), for inactives: at the highest dose activity change, negative = inhibition, usual class: inhibitors | actives 0.46% (n = 330,000) | AID 720580; calls by dose curve; tested in A549 cells; note: potency is the fitted concentration of half-maximal effect; nearly all actives have a fitted effect of over 30% in size
HCMV inh: inhibitors of human cytomegalovirus. activity change, negative = inhibition, % at 57.5 µM. actives 4.5% (n = 410,000). HFF cells, HCMV-luciferase reporter, 72 h; active compounds read low; in the data active = activity change below about -60%; inconclusive = no clear call, values can overlap the other calls; inactive = above about -39%
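Luciferase read-out from HCMV-luciferase-infected HFFs (MOI 1 PFU/cell) 72 h post infection at 37C; compounds added after 16 h cell attachment; activity normalized between buffer-only basal and Salinomycin (10uM) inhibitor controls.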
VACV mCherry inh: inhibitors of vaccinia virus infection (mCherry reporter signal); Vaccinia virus mCherry reporter infection, fluorescence; Potency, µM (doses to about 36.5 µM), for inactives: at the top dose activity change, negative = inhibition, actives largely listed as inhibitors; actives 0.63% (n = 310,000); AID 720579; calls by dose curve; tested in A549 cells; note: potency is the fitted concentration of half-maximal effect; nearly all actives have a fitted effect of over 35% in size
* hit, by the source's call; [ ] = another dose, or the depositor's remark. % is set by controls: 0 for no effect and ±100 for the full control effect.

`COc1ccc(-c2nn(C)c3sc(C(=O)Nc4cc(OC)c(OC)c(OC)c4)cc23)cc1OC` gave LASV entry inh inconclusive, Marburg entry inh inconclusive, FMDV antiviral -11%, VACV Venus inh -3%[7.34 µM], HCMV inh -98* and VACV mCherry inh -11%[7.34 µM].
Oc1[nH]c2c(Cl)cc(Cl)cc2c1N=NC(=S)NCC1CCCO1 (configuration not stated) was read as LASV entry inh inconclusive, Marburg entry inh inconclusive, FMDV antiviral 25µM*, VACV Venus inh -12%, HCMV inh -68* and VACV mCherry inh inactive.
CCCC[n+]1ccn(C2=C([O-])c3ccccc3C(=O)/C2=N\S(=O)(=O)c2ccccc2)c1 was read as LASV entry inh inconclusive, Marburg entry inh inconclusive, FMDV antiviral 22µM*, VACV Venus inh inconclusive, HCMV inh inconclusive and VACV mCherry inh inconclusive.
`CCOc1cc(CNC(=O)Cn2ncn3c(cc4cc(F)ccc43)c2=O)cc(OCC)c1OCC` gave Marburg entry inh 14%[46.1 µM], FMDV antiviral -23%, VACV Venus inh -4%, HCMV inh 16 and VACV mCherry inh 5%.
Screening CCN(CC)c1ccc(-c2nc(-c3ccco3)no2)cc1[N+](=O)[O-] returned LASV entry inh -1%[46.1 µM], Marburg entry inh inconclusive, FMDV antiviral -27%, VACV Venus inh -15%, HCMV inh -21 and VACV mCherry inh -10%.
`CCOc1ccc(Oc2ccccc2NC(=O)CSCC(=O)Nc2cc(C)on2)cc1` gave LASV entry inh inconclusive, Marburg entry inh inconclusive, FMDV antiviral inconclusive, VACV Venus inh -28%, HCMV inh inconclusive and VACV mCherry inh -7%.
For CN(C)c1ccc(C=c2c3ccccc3n3c2c2ccccc2[n+]3C)cc1 the results were LASV entry inh 7.1µM*, Marburg entry inh inconclusive, FMDV antiviral 25µM*, VACV Venus inh inconclusive, HCMV inh -98* and VACV mCherry inh inconclusive.
CC(=O)Nc1ccc(Oc2cc(C#N)c(C#N)cc2N2CCCCCC2)cc1 was read as LASV entry inh inconclusive, Marburg entry inh inconclusive, FMDV antiviral 18µM*, VACV Venus inh inconclusive, HCMV inh inconclusive and VACV mCherry inh inconclusive.
`Cc1nn(-c2cccc(C(F)(F)F)c2)c(Cl)c1/C=N/Nc1cccc(C(=O)O)c1` gave LASV entry inh inconclusive, Marburg entry inh inconclusive, FMDV antiviral -18%, VACV Venus inh -14%, HCMV inh 152 and VACV mCherry inh inactive.
Screening COc1ccc(S(=O)(=O)Nc2ccc3oc(C)c(C(=O)O)c3c2)cc1 returned Marburg entry inh -1%, FMDV antiviral -18%, VACV Venus inh -13%, HCMV inh -28 and VACV mCherry inh inactive.
Screening C/C(=C\c1ccc(N(C)C)cc1)[N+](=O)[O-] returned LASV entry inh inconclusive, Marburg entry inh 5.2µM*, FMDV antiviral 14µM* and HCMV inh -102*.
CN(c1ccc(F)cc1)S(=O)(=O)N1CCCC(C(=O)NCCc2ccccc2)C1 (configuration not stated) was read as LASV entry inh -29%[46.1 µM], FMDV antiviral -14%, VACV Venus inh -9%, HCMV inh 12 and VACV mCherry inh -8%.
Screening CCN(C(=O)Cn1c(=O)n(-c2ccccc2)c(=O)c2ccc(C(=O)NCc3ccc4c(c3)OCO4)cc21)c1cccc(C)c1 returned LASV entry inh -14%[46.1 µM], Marburg entry inh inconclusive, FMDV antiviral 24%, VACV Venus inh -15%, HCMV inh -13 and VACV mCherry inh -12%.
O=C(NCCc1ccccc1)c1nn(-c2ccccc2F)nc1CO was read as LASV entry inh -20%[46.1 µM], Marburg entry inh 29%[46.1 µM], FMDV antiviral 0%, VACV Venus inh -14%, HCMV inh -26 and VACV mCherry inh -11%.
For CC(=C/c1ccco1)/C=N/NC(=O)c1nnn(-c2nonc2N)c1CN(C)C the results were LASV entry inh -18%[46.1 µM], Marburg entry inh -1%[46.1 µM], FMDV antiviral 5%, VACV Venus inh -8%, HCMV inh -60* and VACV mCherry inh -7%.
Screening Cc1cccnc1CN1CCN(C(=O)c2cc(COc3ccc4ncccc4c3)on2)CC1 returned LASV entry inh inconclusive, Marburg entry inh inconclusive, FMDV antiviral 13µM*, VACV Venus inh -26%, HCMV inh -83* and VACV mCherry inh inconclusive.
CNS(=O)(=O)/C=C/c1ccccc1 was read as LASV entry inh 20%, Marburg entry inh inconclusive, FMDV antiviral 13%, VACV Venus inh -8%, HCMV inh -72* and VACV mCherry inh -13%.
For Cc1ccc(CCNC(=O)CN2C(=O)COc3ccc(S(=O)(=O)N4CCC(C)CC4)cc32)cc1 the results were LASV entry inh -16%[46.1 µM], FMDV antiviral -1%, VACV Venus inh -15%, HCMV inh inconclusive and VACV mCherry inh -16%.
`N#Cc1cccc(NC(=O)C2CCN(c3nc(-c4ccc(Cl)cc4)no3)CC2)c1` gave LASV entry inh 8%[46.1 µM], FMDV antiviral 25µM*, VACV Venus inh -12%[7.34 µM], HCMV inh inconclusive and VACV mCherry inh -12%[7.34 µM].
CN(Cc1ccccc1)c1ncnc2c1nnn2C was read as LASV entry inh 7%[46.1 µM], FMDV antiviral -8%, VACV Venus inh -4%, HCMV inh 2 and VACV mCherry inh -15%.
c1ccc(-n2cnc3ccccc32)cc1 was read as FMDV antiviral 22% and HCMV inh -93*.
Screening CCNC(=O)NC(=O)COC(=O)c1ccccc1SCC(=O)NC(=O)NCC returned LASV entry inh inconclusive, Marburg entry inh 14µM*, FMDV antiviral -73%, VACV Venus inh -12%, HCMV inh 125 and VACV mCherry inh -15%.
Cc1ccc(C(=O)CCS(=O)(=O)c2ccc(Br)cc2)cc1 was read as LASV entry inh inconclusive, Marburg entry inh 15%[46.1 µM], FMDV antiviral 11%, VACV Venus inh -8%, HCMV inh 32 and VACV mCherry inh -8%.
For CCOc1ccc(CNC(=O)c2cnc(SC)nc2CC)cc1 the results were LASV entry inh 2%[46.1 µM], FMDV antiviral -21%, VACV Venus inh -10%, HCMV inh -22 and VACV mCherry inh -7%.
C[n+]1ccc(/C=C/c2ccc(Br)cc2)cc1 was read as LASV entry inh -24%, Marburg entry inh inconclusive, FMDV antiviral -15%, VACV Venus inh inconclusive, HCMV inh -63* and VACV mCherry inh inconclusive.
`COc1ccc(C(=O)NCc2c(C)oc(C)c2C(=O)O)cc1` gave LASV entry inh inconclusive, Marburg entry inh 12%, FMDV antiviral -10%, VACV Venus inh -4%, HCMV inh 7 and VACV mCherry inh inactive.
COc1ccc(NC(=O)Nc2ccccc2OCc2cc(=O)n3ccccc3n2)c(OC)c1 was read as LASV entry inh 10%[46.1 µM], FMDV antiviral 12%, VACV Venus inh -16%, HCMV inh -29 and VACV mCherry inh -1%.
`Oc1ccc(NCc2ccccc2OCc2ccc(Cl)cc2)cc1` gave LASV entry inh -15%[46.1 µM], Marburg entry inh inconclusive, FMDV antiviral -10%, VACV Venus inh -9%[7.34 µM], HCMV inh -72* and VACV mCherry inh 2%[7.34 µM].
`CC(C)(C)C(=O)Nc1cccc(C(=O)OCc2cc(=O)n3nc(C4CCCCC4)sc3n2)c1` gave LASV entry inh -1%[46.1 µM], FMDV antiviral -5%, VACV Venus inh -7%, HCMV inh -14 and VACV mCherry inh -15%.
